In PubChem BioAssay:
Inconclusive results are not listed. This is one part of the list. Calls of active or inactive are those of the source. Unless noted, no stated cut-off is given here; in the data, active means response below about 75% or above about 130%; inactive means in between.

Experiments:
[1] = biological target: Regulator of G-protein signaling 16 (Homo sapiens) (UniProt O15492); assay: small molecules altering RGS protein interactions with GNAO1 – biochemical, multiplexed beads, flow cytometry, RGS4/7/8/16/19, primary screen (AID 1504); conditions: multiplexed bead flow cytometry, measured here: RGS16 interaction, at 10 µM;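 further: fluorescently labeled Galpha-o bound to GDP with aluminium fluoride binding biotinylated RGS beads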
[2] = biological target: Regulator of G-protein signaling 19 (Homo sapiens) (UniProt P49795); assay: as above; conditions: multiplexed bead flow cytometry, measured here: RGS19 interaction, at 10 µM
[3] = biological target: Regulator of G-protein signaling 7 (Homo sapiens) (UniProt P49802); assay: as above; conditions: multiplexed bead flow cytometry, measured here: RGS7 interaction, at 10 µM
[4] = biological target: Regulator of G-protein signaling 8 (Homo sapiens) (UniProt P57771); assay: as above; conditions: multiplexed bead flow cytometry, measured here: RGS8 interaction, at 10 µM
[5] = interference with biotin-avidin bead interaction – biochemical, flow cytometry, bead-based, counter-screen for RGS protein interaction modulators (AID 1783;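 active means inhibition above 50%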;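 further: median green fluorescence of gated singlet beads compared with DMSO control wells; 0% = DMSO wells and 100% = complete loss of bead fluorescence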); conditions: streptavidin beads, fluorescein-biotin binding; at 10 µM, stronger effect = higher value
[6] = biological target: Guanine nucleotide-binding protein G(o) subunit alpha (Homo sapiens) (UniProt P09471); assay: retest of RGS8-Galphao interaction hits – biochemical, multiplexed bead flow cytometry, single concentration, confirmation (AID 1836; in the data active means binding response below about 72% or above about 130%; inactive means in between;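 further: Galphao activated as GDP AlF4 complex before binding bead RGS8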); conditions: bead-based flow cytometry RGS8-Galphao binding, fluorescence; at 10 µM; actives lie on both sides
[7] = biological target: Guanine nucleotide-binding protein G(o) subunit alpha (Homo sapiens) (UniProt P09471); assay: retest of RGS7-Galphao interaction hits – biochemical, multiplexed bead flow cytometry, single concentration, confirmation (AID 1837); conditions: bead-based flow cytometry RGS7-Galphao binding; at 10 µM; actives lie on both sides;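 further: fluorescent Galphao activated with GDP and aluminum fluoride binding bead-coupled RGS7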
[8] = biological target: Regulator of G-protein signaling 16 (Homo sapiens) + Guanine nucleotide-binding protein G(o) subunit alpha (Homo sapiens) (UniProt O15492+P09471); assay: RGS16 and Galphao interaction regulators – biochemical, single concentration, multiplexed bead flow cytometry, confirmation (AID 1838; in the data active means response below about 74% or above about 130%; inactive means in between;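 further: Galphao activated as the GDP aluminium fluoride complex binding bead-coupled RGS16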); conditions: bead-based flow cytometry, at 10 µM, actives lie on both sides
[9] = biological target: Guanine nucleotide-binding protein G(o) subunit alpha (Homo sapiens) (UniProt P09471); assay: RGS4 and Galphao interaction regulators – biochemical, single concentration, multiplexed bead flow cytometry, confirmation (AID 1840; in the data active means binding response below about 74% or above about 130%; inactive means in between); conditions: at 10 µM, actives lie on both sides
[10] = biological target: Guanine nucleotide-binding protein G(o) subunit alpha (Homo sapiens) + Regulator of G-protein signaling 19 (Homo sapiens) (UniProt P09471+P49795); assay: RGS19 interaction with Gαo, hit retest – biochemical, single point, multiplexed bead flow cytometry, confirmation (AID 1841; in the data active means response below about 50% or above about 160%; inactive means in between;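 further: 100% = no compound control and 0% = blank background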); conditions: bead-based flow cytometry RGS19-Galphao binding; at 10 µM; actives lie on both sides
[11] = rapamycin-like changes in RPL19A-GFP expression – cell-based, S. cerevisiae, multiplex flow cytometry, primary screen (AID 1862; in the data active means percent of DMSO control GFP below about 86%;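 further: lower values mimic rapamycin by blocking the RPL19A rise seen in DMSO cells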); conditions: S. cerevisiae RPL19A-GFP strain, flow cytometry fluorescence, 3 h; at 10 µM; stronger effect = lower value
[12] = TOR pathway GLN3 branch reporter MEP2-GFP changes – S. cerevisiae, multiplex flow cytometry, primary screen (AID 1867;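 active means GFP response, as percent of the DMSO control, above the screen-wide mean plus 3 SD, about 139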;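 further: median GFP channel fluorescence of barcode-gated MEP2-GFP cells measured by flow cytometry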); conditions: S. cerevisiae MEP2-GFP strain, 3 h, at 10 µM, stronger effect = higher value, 100% means same as DMSO wells
[13] = TOR pathway RTG branch CIT2 reporter changes – S. cerevisiae, GFP fusion, multiplex flow cytometry, primary screen (AID 1870;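 active means percent response above a set limit, the screen-wide mean plus 3 SD, cut at about 130% in these data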;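 further: barcoded CIT2-GFP strain pooled with four other GFP strains with rapamycin as positive control; median GFP fluorescence per well over plate mean of DMSO wells so 100% = DMSO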); conditions: S. cerevisiae CIT2-GFP expression, 3 h, at 10 µM, stronger effect = higher value
[14] = TOR pathway LAP4-GFP level changes – S. cerevisiae, multiplex flow cytometry, primary screen (AID 1873;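 active means GFP signal, as percent of the solvent control, above the screen mean plus 3 SD, about 149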); conditions: S. cerevisiae LAP4-GFP expression, 3 h, at 10 µM, stronger effect = higher value
[15] = yeast AGP1-GFP level changes, GLN3 branch – cell-based, multiplex flow cytometry, S. cerevisiae, primary screen (AID 1887;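 active means GFP signal above the screen-wide mean plus 3 SD, that is over about 124.5% of the solvent control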;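 further: AGP1-GFP fusion strain of S. cerevisiae within a five-strain barcoded multiplex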); conditions: 3 h, at 10 µM, stronger effect = higher value
[16] = hit retest on RPL19A-GFP reporter strain – cell-based, S. cerevisiae, flow cytometry, cherry picks, mother/daughter gates, confirmation (AID 2270;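 active means GFP response below 50% of the DMSO control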); conditions: 3 h, at 10 µM, stronger effect = lower value, 100 = same GFP as DMSO wells
[17] = yeast TOR pathway reporter LAP4-GFP change – cell-based, cherry picks, flow cytometry, mother/daughter gates, confirmation (AID 2271;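 active means GFP response above 150% of the DMSO control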;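 further: ratio of sample to DMSO plate mean so 100% equals DMSO level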); conditions: S. cerevisiae LAP4-GFP strain, 3 h, at 10 µM, stronger effect = higher value, 100 means same as DMSO control
[18] = TOR pathway reporter MEP2-GFP, retest of hits – S. cerevisiae, flow cytometry GFP, cherry picks, confirmation (AID 2272;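 active means GFP response above 150% of the DMSO control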;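 further: ratio of well signal to plate DMSO mean so 100% equals DMSO level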); conditions: S. cerevisiae MEP2-GFP strain, 3 h, at 10 µM, stronger effect = higher value
[19] = TOR pathway CIT2 reporter hit retest – S. cerevisiae, GFP fusion, cherry picks, mother/daughter gates, confirmation (AID 2274;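 active means GFP response above 150% of the DMSO level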); conditions: S. cerevisiae CIT2-GFP strain, flow cytometry, 3 h, at 10 µM, stronger effect = higher value
[20] = reduced mouse 2C T cell binding to pMHC/ICAM-1 vesicles – MLPCN validation set, flow cytometry, LFA-1/ICAM-1 modulator project, pilot screen (AID 2523;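 active means response below a set limit, under 55% cells CD8-positive and vesicle-bound, and CD8 cells' 90th-percentile brightness under 279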;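 on vesicle binding response: mean PE anti-B7-1 fluorescence of CD8+ cells relative to row control; 100% = QL9-loaded vesicles with DMSO vehicle in the same plate row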); conditions: 2C mouse CD8+ T cells, at 7 µM, stronger effect = lower value; double positive events: measured here: CD8+/vesicle+ event percentage
[21] = measured here: daughter cell gate
[22] = measured here: mother cell gate
[23] = measured here: daughter cell gate response
[24] = measured here: mother cell gate response

Chain of Regulator of G-protein signaling 16 (Homo sapiens) + Guanine nucleotide-binding protein G(o) subunit alpha (Homo sapiens) (O15492 whole entry, looked up): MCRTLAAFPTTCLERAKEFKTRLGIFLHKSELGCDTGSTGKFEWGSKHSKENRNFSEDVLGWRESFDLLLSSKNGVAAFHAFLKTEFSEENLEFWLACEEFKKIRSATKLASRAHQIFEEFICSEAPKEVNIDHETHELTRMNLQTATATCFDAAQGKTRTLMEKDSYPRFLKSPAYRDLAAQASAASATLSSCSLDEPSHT
Chain of Regulator of G-protein signaling 16 (Homo sapiens) + Guanine nucleotide-binding protein G(o) subunit alpha (Homo sapiens) (P09471 whole entry, looked up): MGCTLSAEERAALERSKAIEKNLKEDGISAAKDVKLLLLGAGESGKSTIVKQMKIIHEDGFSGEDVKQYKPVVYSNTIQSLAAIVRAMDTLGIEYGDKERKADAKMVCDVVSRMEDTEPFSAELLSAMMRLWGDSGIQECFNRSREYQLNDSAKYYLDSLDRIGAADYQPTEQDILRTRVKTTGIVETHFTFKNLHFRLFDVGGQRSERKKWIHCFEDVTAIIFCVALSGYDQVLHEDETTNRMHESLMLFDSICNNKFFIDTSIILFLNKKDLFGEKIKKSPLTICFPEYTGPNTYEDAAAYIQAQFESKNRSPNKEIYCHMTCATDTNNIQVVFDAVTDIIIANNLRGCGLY
Chain of Guanine nucleotide-binding protein G(o) subunit alpha (Homo sapiens) (P09471 whole entry, looked up): as above
Chain of Guanine nucleotide-binding protein G(o) subunit alpha (Homo sapiens) + Regulator of G-protein signaling 19 (Homo sapiens) (P09471 whole entry, looked up): as above
Chain of Guanine nucleotide-binding protein G(o) subunit alpha (Homo sapiens) + Regulator of G-protein signaling 19 (Homo sapiens) (P49795 whole entry, looked up): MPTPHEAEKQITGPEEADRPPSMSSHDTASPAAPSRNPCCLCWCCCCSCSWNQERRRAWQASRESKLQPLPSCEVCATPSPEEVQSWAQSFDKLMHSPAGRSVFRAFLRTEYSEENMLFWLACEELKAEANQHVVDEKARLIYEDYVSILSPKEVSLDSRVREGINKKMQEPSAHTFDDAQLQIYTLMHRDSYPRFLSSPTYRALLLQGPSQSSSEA

For `FC(F)Oc1ccccc1C1CC(c2ccc(Br)s2)Nc2ncnn21` (stereo unspecified), which RGS16–Galpha-o binding response [1] is on record?
The RGS16–Galpha-o binding response was 215%.

And the RGS19–Galpha-o binding response [2]?
The RGS19–Galpha-o binding response was -1720%.

And the RGS7–Galpha-o binding response [3]?
The RGS7–Galpha-o binding response was 163%.

What about the RGS8–Galpha-o binding response [4] of the same compound?
Its RGS8–Galpha-o binding response is 111%.

And the inhibition [5]?
Its inhibition is 2.6% (inactive).

What about the binding response (% of control) [6] of the same compound?
Its binding response (% of control) is 99.3% (inactive).

And the response (percent of control binding) [7]?
The response (percent of control binding) was 98% (inactive).

What about the response (% of control binding) [8] of the same compound?
The response (% of control binding) was 97.2% (inactive).

And the binding response (% of control) [9]?
The binding response (% of control) was 95.9% (inactive).

What about the response (percent of control binding) [10] of the same compound?
Its response (percent of control binding) is 96% (inactive).

Which inhibition [5] does the source give for `CCCOc1ccc(Cc2c(Cl)nc(SC)nc2NC)cc1` here?
Its inhibition is -0.2% (inactive).

And the binding response (% of control) [6]?
The binding response (% of control) was 102% (inactive).

What about the response (percent of control binding) [7] of the same compound?
Its response (percent of control binding) is 94.9% (inactive).

What about the response (% of control binding) [8] of the same compound?
The response (% of control binding) was 99.9% (inactive).

What about the binding response (% of control) [9] of the same compound?
Its binding response (% of control) is 101% (inactive).

What about the response (percent of control binding) [10] of the same compound?
Its response (percent of control binding) is 67.1% (inactive).

What does the source list for `CCN(CC)CCn1cnc2c1c(=O)n(CCOC(=O)c1cc(OC)c(OC)c(OC)c1)c(=O)n2C`?
RGS16–Galpha-o binding response [1]: 147%; RGS19–Galpha-o binding response [2]: 76.4%; RGS7–Galpha-o binding response [3]: 13%; RGS8–Galpha-o binding response [4]: 131%; inhibition [5]: -0.6% (inactive); binding response (% of control) [6]: 104% (inactive); response (percent of control binding) [7]: 103% (inactive); response (% of control binding) [8]: 104% (inactive); binding response (% of control) [9]: 105% (inactive); response (percent of control binding) [10]: 108% (inactive)

What does the source list for `C[C@]12CC[C@H]3[C@@H](CCC4=CC(=O)CC[C@@]43C)[C@@H]1CC[C@@H]2C(=O)CO`?
percent of DMSO control GFP [11]: 93.7% (inactive); GFP response vs DMSO [12]: 119% (inactive); percent response of DMSO control [13]: 102% (inactive); GFP response vs DMSO [14]: 84.7% (inactive); GFP response, % of DMSO [15]: 84.3% (inactive); GFP response vs DMSO [16]: 97.8% (inactive); GFP response vs DMSO [16, 21]: 95.3%; GFP response vs DMSO [16, 22]: 98.4%; GFP response relative to DMSO [17]: 107% (inactive); GFP response relative to DMSO [17, 23]: 106%; GFP response relative to DMSO [17, 24]: 106%; GFP response vs DMSO [18]: 93.5% (inactive); GFP response, % of DMSO [19]: 91.3% (inactive); GFP response, % of DMSO [19, 21]: 89.9%; GFP response, % of DMSO [19, 22]: 91.2%; double positive events [20]: 56.7%; vesicle binding response [20]: 201% (inactive)

With `c1cnc2c(c1)ccc1cccnc12` as the compound, how does the percent of DMSO control GFP [11] read?
The percent of DMSO control GFP was 98.9% (inactive).

What about the GFP response vs DMSO [12] of the same compound?
The GFP response vs DMSO was 107% (inactive).

What about the percent response of DMSO control [13] of the same compound?
Its percent response of DMSO control is 96.4% (inactive).

What about the GFP response vs DMSO [14] of the same compound?
Its GFP response vs DMSO is 174% (active).

And the GFP response, % of DMSO [15]?
Its GFP response, % of DMSO is 117% (inactive).

What about the GFP response vs DMSO [16] of the same compound?
Its GFP response vs DMSO is 101% (inactive).

And the GFP response vs DMSO [16, 21]?
The GFP response vs DMSO was 100%.

What about the GFP response vs DMSO [16, 22] of the same compound?
The GFP response vs DMSO was 100%.

What about the GFP response relative to DMSO [17] of the same compound?
Its GFP response relative to DMSO is 116% (inactive).

What about the GFP response relative to DMSO [17, 23] of the same compound?
The GFP response relative to DMSO was 116%.

And the GFP response relative to DMSO [17, 24]?
The GFP response relative to DMSO was 117%.

And the GFP response vs DMSO [18]?
The GFP response vs DMSO was 112% (inactive).

And the GFP response, % of DMSO [19]?
Its GFP response, % of DMSO is 111% (inactive).

What about the GFP response, % of DMSO [19, 21] of the same compound?
Its GFP response, % of DMSO is 117%.

What about the GFP response, % of DMSO [19, 22] of the same compound?
The GFP response, % of DMSO was 107%.

What about the double positive events [20] of the same compound?
Its double positive events is 59.5%.

And the vesicle binding response [20]?
Its vesicle binding response is 192% (inactive).

For `O=C(CSc1ccc2nnc(-c3ccccc3)n2n1)N1CCCc2ccccc21`, which RGS16–Galpha-o binding response [1] is on record?
Its RGS16–Galpha-o binding response is 413%.

What about the RGS19–Galpha-o binding response [2] of the same compound?
Its RGS19–Galpha-o binding response is -1120%.

And the RGS7–Galpha-o binding response [3]?
The RGS7–Galpha-o binding response was 207%.

And the RGS8–Galpha-o binding response [4]?
Its RGS8–Galpha-o binding response is 112%.

What about the inhibition [5] of the same compound?
The inhibition was 2% (inactive).

And the binding response (% of control) [6]?
Its binding response (% of control) is 104% (inactive).

And the response (percent of control binding) [7]?
Its response (percent of control binding) is 101% (inactive).

What about the response (% of control binding) [8] of the same compound?
The response (% of control binding) was 101% (inactive).

What about the binding response (% of control) [9] of the same compound?
Its binding response (% of control) is 103% (inactive).

And the response (percent of control binding) [10]?
The response (percent of control binding) was 108% (inactive).

What does the source list for `COCCNC(=S)N/N=C/c1c(C)[nH]c2ccccc12`?
RGS16–Galpha-o binding response [1]: 153%; RGS19–Galpha-o binding response [2]: 993%; RGS7–Galpha-o binding response [3]: 142%; RGS8–Galpha-o binding response [4]: 105%; inhibition [5]: 0.1% (inactive); binding response (% of control) [6]: 105% (inactive); response (percent of control binding) [7]: 212% [activator] (active); response (% of control binding) [8]: 134% [activator] (active); binding response (% of control) [9]: 161% [activator] (active); response (percent of control binding) [10]: 225% (active)

What does the source list for `CCOC(=O)CCP(=O)(O)C(O)(c1ccccc1)c1ccccc1`?
inhibition [5]: 2.2% (inactive); binding response (% of control) [6]: 99.3% (inactive); response (percent of control binding) [7]: 101% (inactive); response (% of control binding) [8]: 101% (inactive); binding response (% of control) [9]: 100% (inactive); response (percent of control binding) [10]: 99.5% (inactive)
